The target of the first experiment is JOSD1. Kind of experiment: pooled miR-30 sensor sort-seq; sequence = guide strand. The conditions noted are these: shRNA.
TGATGTTTTAGAAACTTCCTGA gave a sensor-assay potency score (higher = more potent) of 0.299.

In turn, TAGAAACTTCCTGAGCTCGCTC displayed a sensor-assay potency score (higher = more potent) of 0.337.

Regarding TTGGAGTCGAGGTTGTAGTAGG, the sensor-assay potency score (higher = more potent) was -0.655.

For the sequence TTTCCCAGCATGCTCTTCTTGT, the sensor-assay potency score (higher = more potent) is -0.498.

As to TTGAGTTTGGAGTCGAGGTTGT, the sensor-assay potency score (higher = more potent) was determined as 0.206.

Take TCGAACACAGATCCAGTGCTGC: the sensor-assay potency score (higher = more potent) is -0.708.

The sequence TACCTCTTCTGGTACCACCAGC displayed a sensor-assay potency score (higher = more potent) of -0.788.

The next experiment concerns the target KAAG1. Described as above. The conditions noted are these: shRNA.
TCAGCCCGTCGTGAAGAGCGTG: the sensor-assay potency score (higher = more potent) is -1.18.

In turn, TTTCTCGTTCGTTTCAGGAGGC came in with a sensor-assay potency score (higher = more potent) of 0.381.

In the case of TTCTCGTTCGTTTCAGGAGGCG, the sensor-assay potency score (higher = more potent) is -0.584.

TTCGTCAGTTTCTCGTTCGTTT registered a sensor-assay potency score (higher = more potent) of -0.143.

TCTCGTTCGTTTCAGGAGGCGA showed a sensor-assay potency score (higher = more potent) of -0.839.

TGCTTGTGTACCGCAACGGGGA: the sensor-assay potency score (higher = more potent) was -1.14.

As to TGGATTCGTCAGTTTCTCGTTC, the sensor-assay potency score (higher = more potent) was -0.583.

Consider AAGAGCGTGCTTGTGTACCGCA, for which the sensor-assay potency score (higher = more potent) is -0.0933.

TCGTTTCAGGAGGCGATCCCGC came in with a sensor-assay potency score (higher = more potent) of -1.24.

Sequence ATTCGTCAGTTTCTCGTTCGTT registered a sensor-assay potency score (higher = more potent) of -0.19.

In the case of TTTCAGGAGGCGATCCCGCGCC, the sensor-assay potency score (higher = more potent) is -0.845.

Sequence TCAGTTTCTCGTTCGTTTCAGG yielded a sensor-assay potency score (higher = more potent) of -0.203.

The target of another experiment is KBTBD10. The description is as above. The conditions noted are these: shRNA.
In turn, ATTGTCTAGCACTACCTCCTTT registered a sensor-assay potency score (higher = more potent) of -0.463.

Take TTGTACATTTTTTGTCATCTGT: the sensor-assay potency score (higher = more potent) is -0.405.

TTTGCCTGCAACTACATAGATT returned a sensor-assay potency score (higher = more potent) of -1.51.

On to TAAGGTAGCATTCATTTTCCGT, for which the sensor-assay potency score (higher = more potent) was -0.0345.

The sequence TTTATCATCCACCTCTCCCAGA displayed a sensor-assay potency score (higher = more potent) of -0.692.

Sequence TTGCTAGGCAACTAGCTCCTGA yielded a sensor-assay potency score (higher = more potent) of -0.209.

Regarding TTGCATACAGAGATCCAGCCAG, the sensor-assay potency score (higher = more potent) was -0.134.

Take TGAAGCATAACGTATTTCCTTC: the sensor-assay potency score (higher = more potent) is -0.295.

TTTTGCTGGGTAACAATGCTGG returned a sensor-assay potency score (higher = more potent) of -0.684.

Consider TATGTCATTGACTTCAGTGGGT, for which the sensor-assay potency score (higher = more potent) amounted to 0.618.

As for TAGCTCCTGAAGCATAACGTAT, the sensor-assay potency score (higher = more potent) is -1.66.

In the case of TTGTCTAGCACTACCTCCTTTT, the sensor-assay potency score (higher = more potent) is -0.574.

The target in a further experiment is KBTBD12. The experiment is described as above. The note with it: shRNA.
In the case of TACAGCTGTACTGAATCGGTAC, the sensor-assay potency score (higher = more potent) was -0.257.

In turn, TTTAATAACACCGACACACTTT had a sensor-assay potency score (higher = more potent) of 0.48.

Take TTCTTCATCAGGAAGATCCATC: the sensor-assay potency score (higher = more potent) is -0.961.

TTATTCAGTAAATTCAAGCTAT yielded a sensor-assay potency score (higher = more potent) of -0.287.

Sequence TTGTAGTGTCTTATTTACCCTA gave a sensor-assay potency score (higher = more potent) of -0.555.

TTCATCAGGAAGATCCATCTGA: the sensor-assay potency score (higher = more potent) came out at 0.942.

Regarding TAAATCTTCAGCTCCAATCTGC, the sensor-assay potency score (higher = more potent) was 0.302.

With TATATTTTTGACACACACTGAA, the sensor-assay potency score (higher = more potent) turned out to be 0.336.

On to TGGTCATCTAGCTACAACCTAC, for which the sensor-assay potency score (higher = more potent) was -1.11.
Further: reference of the scale not given here.
